OTUD3 block: inhibitors of human OTUD3 deubiquitinase; 0.7% of 47,000 active; inhibition, % at 25 µM; purified OTUD3, Ub-rhodamine fluorescence, 2 h
Target sequence (Q5T2D3 whole entry, looked up): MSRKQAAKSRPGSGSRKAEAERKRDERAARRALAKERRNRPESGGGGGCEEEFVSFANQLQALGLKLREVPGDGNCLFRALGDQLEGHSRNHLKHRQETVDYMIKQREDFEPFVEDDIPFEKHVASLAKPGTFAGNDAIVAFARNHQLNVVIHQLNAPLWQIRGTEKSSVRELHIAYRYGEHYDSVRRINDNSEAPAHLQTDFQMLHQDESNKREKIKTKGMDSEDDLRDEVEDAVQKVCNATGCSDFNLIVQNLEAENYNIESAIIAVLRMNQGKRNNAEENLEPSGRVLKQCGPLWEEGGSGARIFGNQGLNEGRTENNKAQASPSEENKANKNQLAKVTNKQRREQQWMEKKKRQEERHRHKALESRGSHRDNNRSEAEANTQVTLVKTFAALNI
USP28 block: inhibitors of human USP28 deubiquitinase | Ubiquitin carboxyl-terminal hydrolase 28 (Homo sapiens), Q96RU2 | purified USP28, Ub-rhodamine cleavage fluorescence, 30 min | inhibition, % at 25 µM | 3% of 47,000 active
Numbers stand for hits. Rows were chosen to be rich in hits. Some 3.3% of all compounds tested hit in one or more screens of this group. No stated cut-off is given here; in the data, active means inhibition above about 30%; inactive means the rest.

Cc1cc(Cl)ccc1NC(=O)c1cc(-c2cccnc2)n[nH]1 was read as OTUD3 block inactive and USP28 block 93.
For CC(=O)Nc1cccc(NC(=O)Cn2ccc3cc(Br)ccc32)c1 the results were OTUD3 block 33.0 and USP28 block 62.0.
CC(C)NC(=O)N1CCn2c(nnc2-c2cncc(Br)c2)C1 was read as OTUD3 block inactive and USP28 block inactive.
`CC(=O)Nc1nsc(N2CCC(C(=O)NCc3cc(F)cc(F)c3)CC2)n1` gave OTUD3 block inactive and USP28 block inactive.
Screening COC(=O)c1ccc(N2CCN(C(C)=O)CC2)c(NC(=O)COc2ccc([N+](=O)[O-])cc2)c1 returned OTUD3 block inactive and USP28 block inactive.
For CC(=O)Nc1ccc(S(=O)(=O)N2CCCn3c(nc4ccccc43)C2)cc1 the results were OTUD3 block inactive and USP28 block inactive.
Cc1cccc(NC(=O)[C@H]2C[C@@H]3C(=O)NC(C)[C@H]2N3Cc2ccccc2)c1 (some centres not stated) was read as OTUD3 block inactive and USP28 block inactive.
`Nc1c(-c2ccc(Cl)cc2)cnc2cc(-c3ccc(Cl)c(Cl)c3)nn12` gave OTUD3 block inactive and USP28 block inactive.
CCCC(C)NC(=O)COC(=O)c1cc(-c2ccc(Cl)cc2)nc2ccccc12 (configuration not stated) was read as OTUD3 block inactive and USP28 block inactive.
Screening COc1cccc2c1C(=O)c1ccc3c(c1C2=O)C(=O)CC(C)(O)C3 (configuration not stated) returned OTUD3 block inactive and USP28 block inactive.
O=C(/C=C/c1ccc(F)cc1)N1CCC(Cc2ccccc2)CC1 was read as OTUD3 block inactive and USP28 block 33.
Cn1c2ccccc2c(=O)c2c(=O)n(Cc3ccccc3)c(-c3ccccc3F)nc21 was read as OTUD3 block inactive and USP28 block inactive.
`CC(O)[C@@H](NC(=O)C1(c2ccccc2)CCN(C(=O)[C@@H]2CCCN2C(=O)OC(C)(C)C)CC1)C(=O)O` (some centres not stated) gave OTUD3 block inactive and USP28 block inactive.
Screening COc1ccccc1-c1nc2c3c(C)c(C)n(Cc4cccnc4)c3ncn2n1 returned OTUD3 block inactive and USP28 block 51.
Screening O=C(Nc1cccc(-c2ccc(N3CCOCC3)nn2)c1)c1ccc2ccccc2c1 returned OTUD3 block inactive and USP28 block inactive.
Screening Cc1ocnc1C(=O)N1CCC2(C/C=C/CCOc3ccccc3C(=O)NC2)CC1 returned OTUD3 block inactive and USP28 block inactive.
For Cc1cc(NC(=O)Cc2nc(C)c(C(=O)NC3CC3)s2)ccc1F the results were OTUD3 block inactive and USP28 block inactive.
Screening O=C(CCc1nnc2n(Cc3ccccc3)c(=O)c3ccccc3n12)NCc1cccnc1 returned OTUD3 block inactive and USP28 block inactive.
For COc1ccccc1CCNc1ccc2c(cc1=O)[C@@H](NC(C)=O)CCc1cc(OC)c(OC)c(OC)c1-2 the results were OTUD3 block inactive and USP28 block inactive.
Cc1ccc(-c2nc(Cn3cnc4sc(C)c(C)c4c3=O)cs2)cc1 was read as OTUD3 block inactive and USP28 block inactive.
Cc1ccc(S(=O)(=O)NCc2nc(C(=O)N3CCCC3)c(C)o2)cc1C was read as OTUD3 block inactive and USP28 block inactive.
Screening O=C(Nc1nnc2n1CCCS2)c1cccc(Cl)c1 returned OTUD3 block inactive and USP28 block 59.
Screening Cn1ccc2ccn(CC(=O)Nc3cccc(Cl)c3)c(=O)c21 returned OTUD3 block inactive and USP28 block inactive.
For O=C(Cn1cnc2c(cnn2-c2cccc(Cl)c2)c1=O)N1CCCC1 the results were OTUD3 block inactive and USP28 block inactive.
For Cc1nc(-c2ccc(NC(=O)N3CCN(c4ccccn4)CC3)cc2)no1 the results were OTUD3 block inactive and USP28 block 62.
Screening CCc1nc(SCC(=O)Nc2ccc(C)c(F)c2)c2oc3ccccc3c2n1 returned OTUD3 block inactive and USP28 block inactive.
For Cc1ccc(-c2cc(C(=O)Nc3ccc4c(c3)OCCO4)c3ccccc3n2)o1 the results were OTUD3 block inactive and USP28 block inactive.
For O=C(COC(=O)c1ccc2c(c1)OCO2)Nc1ccc2[nH]c(=O)[nH]c2c1 the results were OTUD3 block inactive and USP28 block inactive.
For Cn1ncc(Cl)c1C(=O)Nc1ccc2nc(NC(=O)C3CCCCC3)sc2c1 the results were OTUD3 block inactive and USP28 block inactive.
COc1ccccc1-c1nc2c3c(C)c(C)n(CCCN(C)C)c3ncn2n1 was read as OTUD3 block inactive and USP28 block inactive.
`COCCCNC(=O)c1noc2c1CCc1sccc1-2` gave OTUD3 block inactive.
`CCCCN1CCN(c2ccc3c(c2)OCO3)C1=O` gave OTUD3 block inactive and USP28 block 37.
CCc1cc(C(=O)Nc2ccc(C3CCc4nncn4C3)cc2)on1 (configuration not stated) was read as OTUD3 block inactive and USP28 block 34.
Screening Cn1c(CC2CCN(C(=O)NCc3cccc(F)c3)C2)nc2cccnc21 (configuration not stated) returned OTUD3 block inactive and USP28 block inactive.
O=C(NCCc1nc2ccccc2n1CCCOc1ccccc1Cl)C1CCCCC1 was read as OTUD3 block 33 and USP28 block inactive.
For Cc1scc2nc(C(=O)Nc3ccc4c(c3)OCO4)nc(N3CCOCC3)c12 the results were OTUD3 block inactive and USP28 block 32.2.
Screening O=C(c1ccnnc1)N1CCC[C@@]2(C[C@@H](Oc3ccccc3F)CO2)C1 returned OTUD3 block inactive and USP28 block inactive.
`NCCNC(=O)N1CCC2(CC1)OC(=O)N(Cc1ccccc1)c1ccccc12` gave OTUD3 block inactive and USP28 block 34.
Screening O=C(Cn1cnc2c(oc3ccccc32)c1=O)NCc1ccccc1Cl returned OTUD3 block inactive and USP28 block inactive.
For Cc1cccc(OCc2nnc(SCC(=O)Nc3cccc(F)c3C)o2)c1 the results were OTUD3 block inactive and USP28 block 44.
C[C@@H]1Cc2cc(O)cc(O)c2C(=O)O[C@H](C)CC(=O)OC[C@@H](O)CC(=O)O[C@H](C)Cc2cc(O)cc(O)c2C(=O)O[C@H](C)CC(=O)O1 was read as OTUD3 block inactive and USP28 block inactive.
Screening Cn1c(N)c(C(=O)Cn2nnc(-c3ccccc3Cl)n2)c(=O)n(C)c1=O returned OTUD3 block inactive and USP28 block inactive.
`COc1cc(O)c2c(O)c3c(cc2c1)CC(C)OC3=O` (configuration not stated) gave OTUD3 block 53 and USP28 block 64.
For O=C(COc1ccc([N+](=O)[O-])cc1)c1ccc2c(c1)OCCO2 the results were OTUD3 block inactive and USP28 block inactive.
For CCN1[C@H]2CCN(CCOC)CC[C@@H]2Oc2ccccc2S1(=O)=O the results were OTUD3 block inactive and USP28 block inactive.
Screening Cc1ccc(-c2noc(-c3ccc(C#N)cc3)n2)s1 returned OTUD3 block inactive and USP28 block inactive.
Screening COc1cc2c(cc1OC)-c1c(c(C(=O)N3CCCC3)nn1-c1ccccc1F)C2 returned OTUD3 block inactive and USP28 block 76.
Screening COCCOC(=O)C1=C(C)Nc2nc3ccccc3n2C1c1cc(OC)c(OC)c(OC)c1 (configuration not stated) returned OTUD3 block inactive and USP28 block inactive.
`O=C(Cn1cnc2c(cnn2-c2ccc(Cl)cc2)c1=O)NCc1ccccc1Cl` gave OTUD3 block 36 and USP28 block inactive.
Screening COc1cc2nc(NC(=O)c3ccc(F)cc3Cl)sc(=O)c2cc1OC returned OTUD3 block inactive and USP28 block 78.

Screening data deposited in PubChem by Buhrlage Lab, Dana-Farber Cancer Institute and Novartis Institutes for BioMedical Research (Cambridge, Mass).
